# Measurements as given in PubChem BioAssay (EPA / NIEHS).
# Where “and” joins values, the source holds several entries; their conditions need not be identical. Equal values may be shown once. Calls of active or inactive are those of the source. Rule for the calls: active = hit-call score of the fitted dose curve at least 0.9, where 1 is the maximum; inactive = score below 0.9.
# Columns and labels:
# Conditions in all cases: mRNA level, 48 h; actives raise or lower the signal
# [1] = read-out: Phosphatase and tensin (PTEN), PTEN (gene 5728); assay: LTEA_HepaRG_PTEN: Life Technologies and Expression Analysis (LTEA) Assay for Phosphatase and tensin (PTEN) using HepaRG (AID 2283523)
# Outline: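 HepaRG, 48 h exposure, 8-pt half-log series from 100 uM top, 0.5% DMSO vehicle, duplicates. Readout: Fluidigm qRT-PCR of PTEN transcript; housekeeping normalization (ACTB, GAPDH, POLR2A). Gain or loss fitted relative to DMSO baseline.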
# [2] = read-out: solute carrier (SLC22A1), SLC22A1 (gene 6580); assay: LTEA_HepaRG_SLC22A1: Life Technologies and Expression Analysis (LTEA) Assay for solute carrier (SLC22A1) using HepaRG (AID 2283524)
# Outline: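 qRT-PCR readout (TaqMan, Fluidigm arrays) of SLC22A1 transcript, normalized to three housekeeping genes; bidirectional curve fit relative to 0.5% DMSO vehicle. Differentiated human HepaRG cells, 48 h chemical exposure, top concentration 100 uM, half-log steps, eight points.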
# [3] = read-out: Pyruvate Dehydrogenase Kinase 4 (PDK4), PDK4 (gene 5166); assay: LTEA_HepaRG_PDK4: Life Technologies and Expression Analysis (LTEA) Assay for Pyruvate Dehydrogenase Kinase 4 (PDK4) using HepaRG (AID 2283525)
# Outline: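 HepaRG (human liver line), 48 h chemical exposure, 8-pt half-log CRC top 100 uM, 0.5% DMSO vehicle, duplicates. Readout: TaqMan qRT-PCR of PDK4 mRNA, housekeeping-normalized; gain/loss fit relative to DMSO baseline.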
# [4] = read-out: NAD(P)H dehydrogenase [quinone] 1 (NQO1), NQO1 (gene 1728); assay: LTEA_HepaRG_NQO1: Life Technologies and Expression Analysis (LTEA) Assay for NAD(P)H dehydrogenase [quinone] 1 (NQO1) using HepaRG (AID 2283526)
# Outline: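 qRT-PCR read-out (Fluidigm TaqMan), normalized to three housekeeping genes, after 48 h chemical exposure of HepaRG cells. Concentrations: eight points, top 100 uM, half-log steps, 0.5% DMSO vehicle. Gain or loss of signal fitted relative to DMSO.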
# [5] = read-out: Nuclear factor erythroid 2-related factor 2 (Homo sapiens) (UniProt Q16236); assay: LTEA_HepaRG_NFE2L2: Life Technologies and Expression Analysis (LTEA) Assay for Nuclear factor erythroid 2-related factor 2 (NFE2L2) Transcription Factor using HepaRG (AID 2283527)
# Outline: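 HepaRG, 48 h dosing, 8-pt half-log series from 100 uM in 0.5% DMSO, duplicates. Read-out: NFE2L2 mRNA by qRT-PCR (ACTB/GAPDH/POLR2A normalization). Bidirectional curve fit vs DMSO baseline.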
# [6] = read-out: succinate dehydrogenase complex iron sulfur subunit B (SDHB), SDHB (gene 6390); assay: LTEA_HepaRG_SDHB: Life Technologies and Expression Analysis (LTEA) Assay for succinate dehydrogenase complex iron sulfur subunit B (SDHB) using HepaRG (AID 2283528)
# Outline: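 SDHB transcript level read by TaqMan qRT-PCR, housekeeping-normalised (ACTB, GAPDH, POLR2A), after 48 h chemical treatment of plated HepaRG cells; eight concentrations top 100 uM, half-log steps, 0.5% DMSO, duplicates; fitted both directions against DMSO.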
# [7] = read-out: Signal transducer and activator of transcription 3 (Homo sapiens) (UniProt P40763); assay: LTEA_HepaRG_STAT3: Life Technologies and Expression Analysis (LTEA) Assay for Signal transducer and activator of transcription (STAT3) using HepaRG (AID 2283529)
# Outline: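 HepaRG, 48 h exposure, 8-pt half-log series (top 100 uM), 0.5% DMSO vehicle, duplicates. Readout: STAT3 transcript by Fluidigm qRT-PCR, housekeeping-normalized; bidirectional fit vs DMSO baseline.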
# [8] = read-out: solute carrier (SLCO1B1), SLCO1B1 (gene 10599); assay: LTEA_HepaRG_SLCO1B1: Life Technologies and Expression Analysis (LTEA) Assay for solute carrier (SLCO1B1) using HepaRG (AID 2283530)
# Outline: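 Differentiated human HepaRG cells, plated 48 h, switched to serum-free induction medium and exposed in duplicate for 48 h to 8 half-log concentrations (top 100 uM) in 0.5% DMSO. SLCO1B1 mRNA by TaqMan qRT-PCR, normalized to ACTB/GAPDH/POLR2A.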
# [9] = read-out: sulfotransferase 2A1 (SULT2A1), SULT2A1 (gene 6822); assay: LTEA_HepaRG_SULT2A1: Life Technologies and Expression Analysis (LTEA) Assay for sulfotransferase 2A1 (SULT2A1) using HepaRG (AID 2283531)
# Outline: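 Differentiated human HepaRG cells in serum-free induction medium were exposed for 48 h to eight half-log concentrations (top 100 uM, 0.5% DMSO). SULT2A1 mRNA was measured by qRT-PCR, normalized to ACTB, GAPDH and POLR2A, and fitted bidirectionally against DMSO.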
# [10] = read-out: Transforming Growth Factor (TGFA), TGFA (gene 7039); assay: LTEA_HepaRG_TGFA: Life Technologies and Expression Analysis (LTEA) Assay for Transforming Growth Factor (TGFA) using HepaRG (AID 2283532)
# Outline: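 qRT-PCR read-out of TGFA transcript, normalized to three housekeeping genes, fitted bidirectionally against 0.5% DMSO baseline. Human HepaRG cultures received chemicals for 48 h at eight half-log concentrations, top 100 uM.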
# Sequence of Signal transducer and activator of transcription 3 (Homo sapiens) (P40763 whole entry, looked up): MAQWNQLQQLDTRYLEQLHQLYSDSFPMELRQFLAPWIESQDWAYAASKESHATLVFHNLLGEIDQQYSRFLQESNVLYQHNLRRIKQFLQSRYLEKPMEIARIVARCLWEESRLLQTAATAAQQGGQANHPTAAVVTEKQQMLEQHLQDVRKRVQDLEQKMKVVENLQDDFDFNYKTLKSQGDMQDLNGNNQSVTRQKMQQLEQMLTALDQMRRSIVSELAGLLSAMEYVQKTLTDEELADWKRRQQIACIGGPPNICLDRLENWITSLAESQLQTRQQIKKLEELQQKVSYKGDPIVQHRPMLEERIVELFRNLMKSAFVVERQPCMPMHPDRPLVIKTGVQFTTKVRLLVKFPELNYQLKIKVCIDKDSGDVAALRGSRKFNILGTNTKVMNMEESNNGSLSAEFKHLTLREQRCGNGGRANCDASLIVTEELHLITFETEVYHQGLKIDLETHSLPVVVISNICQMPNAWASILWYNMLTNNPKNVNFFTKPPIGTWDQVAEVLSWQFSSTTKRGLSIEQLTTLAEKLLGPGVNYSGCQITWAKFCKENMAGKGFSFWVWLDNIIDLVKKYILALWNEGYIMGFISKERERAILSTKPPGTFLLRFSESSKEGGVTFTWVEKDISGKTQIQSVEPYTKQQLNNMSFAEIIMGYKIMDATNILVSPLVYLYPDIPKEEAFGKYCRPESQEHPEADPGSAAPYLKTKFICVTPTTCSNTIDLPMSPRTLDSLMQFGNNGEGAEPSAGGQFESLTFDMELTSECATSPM
# Sequence of Nuclear factor erythroid 2-related factor 2 (Homo sapiens) (Q16236 whole entry, looked up): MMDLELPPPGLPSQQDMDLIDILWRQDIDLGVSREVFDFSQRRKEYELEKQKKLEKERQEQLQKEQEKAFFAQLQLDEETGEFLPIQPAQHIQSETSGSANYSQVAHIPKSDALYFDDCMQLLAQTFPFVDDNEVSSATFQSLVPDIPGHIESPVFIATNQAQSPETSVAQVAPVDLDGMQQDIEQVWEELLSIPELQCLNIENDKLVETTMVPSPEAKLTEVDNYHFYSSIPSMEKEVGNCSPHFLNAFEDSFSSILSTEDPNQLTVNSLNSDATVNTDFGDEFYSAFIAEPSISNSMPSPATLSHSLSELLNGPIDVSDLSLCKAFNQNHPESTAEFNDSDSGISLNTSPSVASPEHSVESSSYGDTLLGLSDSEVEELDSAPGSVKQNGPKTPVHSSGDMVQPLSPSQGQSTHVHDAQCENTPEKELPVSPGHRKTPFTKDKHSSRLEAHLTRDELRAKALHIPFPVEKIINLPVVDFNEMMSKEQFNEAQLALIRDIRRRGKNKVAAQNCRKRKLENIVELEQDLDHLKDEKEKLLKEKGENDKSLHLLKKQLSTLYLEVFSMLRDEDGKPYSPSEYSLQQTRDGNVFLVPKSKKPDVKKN
SMILES,outcome [1],outcome [2],outcome [3],outcome [4],outcome [5],outcome [6],outcome [7],outcome [8],outcome [9],outcome [10],AC50 [1],AC50 [2],AC50 [4],AC50 [8],AC50 [9],AC50 [3],AC50 [5],AC50 [6],AC50 [10],AC50 [7]
CNC(=O)CSP(=S)(OC)OC,inactive,inactive,inactive,inactive,inactive,inactive,inactive,inactive,inactive,inactive,–,–,–,–,–,–,–,–,–,–
O=[N+]([O-])c1c(Cl)c(Cl)c(Cl)c(Cl)c1Cl,inactive,inactive,inactive,inactive,inactive,inactive,inactive,inactive,inactive,inactive,–,–,–,–,–,–,–,–,–,–
CCC(C)(NC(=O)c1cc(Cl)c(C)c(Cl)c1)C(=O)CCl (stereo not given),–,–,inactive,–,inactive,inactive,inactive,–,–,inactive,90.8 µM (active),82.9 µM (active),79.8 µM (active),75.8 µM (active),79.5 µM (active),–,–,–,–,–
Clc1ccccc1-c1nnc(-c2ccccc2Cl)nn1,inactive,–,inactive,inactive,inactive,inactive,inactive,inactive,inactive,inactive,–,50 µM (active),–,–,–,–,–,–,–,–
CC(C)OC(=O)Nc1cccc(Cl)c1,inactive,inactive,inactive,inactive,inactive,inactive,inactive,inactive,inactive,inactive,–,–,–,–,–,–,–,–,–,–
CCCN(CCOc1c(Cl)cc(Cl)cc1Cl)C(=O)n1ccnc1,–,–,–,inactive,–,–,inactive,–,–,–,79.1 µM (active),29.5 µM (active),–,64.2 µM (active),34.9 µM (active),30.8 µM (active),29.9 µM (active),12.1 µM (active),50 µM (active),–
ClC1C(Cl)C(Cl)C(Cl)C(Cl)C1Cl (stereo not given),inactive,inactive,inactive,inactive,inactive,inactive,inactive,inactive,inactive,inactive,–,–,–,–,–,–,–,–,–,–
O=C(O)CCCOc1ccc(Cl)cc1Cl,inactive,inactive,–,inactive,inactive,inactive,inactive,inactive,inactive,inactive,–,–,–,–,–,50.8 µM (active),–,–,–,–
CC(C)(C)C(O)/C(=C\c1ccc(Cl)cc1Cl)n1cncn1 (stereo not given),–,–,–,inactive,–,inactive,inactive,–,–,inactive,79.1 µM (active),21 µM (active),–,69 µM (active),35.2 µM (active),29.4 µM (active),75.3 µM (active),–,–,–
CCCN(CCC)c1c([N+](=O)[O-])cc(C(F)(F)F)cc1[N+](=O)[O-],inactive,inactive,inactive,inactive,inactive,inactive,inactive,inactive,inactive,inactive,–,–,–,–,–,–,–,–,–,–
CC[C@H](C)[C@H]1O[C@]2(C=C[C@@H]1C)C[C@@H]1C[C@@H](C/C=C(\C)[C@@H](O[C@H]3C[C@H](OC)[C@@H](O[C@H]4C[C@H](OC)[C@@H](O)[C@H](C)O4)[C@H](C)O3)[C@@H](C)/C=C/C=C3\CO[C@@H]4[C@H](O)C(C)=C[C@@H](C(=O)O1)[C@]34O)O2 (tested in a mixture with another compound),–,–,–,–,–,–,–,–,–,–,54.5 µM (active),9.94 µM (active),49.7 µM (active),15.2 µM (active),8.58 µM (active),16.3 µM (active),14 µM (active),59.5 µM (active),13.9 µM (active),46 µM (active)
COP(=O)(OC)OC=C(Cl)Cl,inactive,inactive,inactive,inactive,inactive,inactive,inactive,inactive,inactive,inactive,–,–,–,–,–,–,–,–,–,–
COc1nn(CSP(=S)(OC)OC)c(=O)s1,inactive,inactive,inactive,inactive,inactive,inactive,inactive,inactive,inactive,inactive,–,–,–,–,–,–,–,–,–,–
OCCOc1ccccc1,inactive,inactive,inactive,inactive,inactive,inactive,inactive,inactive,inactive,inactive,–,–,–,–,–,–,–,–,–,–
O=C(NC(=O)c1c(F)cccc1F)Nc1ccc(OC(F)(F)C(F)OC(F)(F)F)c(Cl)c1 (stereo not given),inactive,inactive,inactive,inactive,inactive,inactive,inactive,inactive,inactive,inactive,–,–,–,–,–,–,–,–,–,–
CNC(=O)Oc1cccc(N=CN(C)C)c1,inactive,inactive,inactive,inactive,inactive,inactive,inactive,inactive,inactive,inactive,–,–,–,–,–,–,–,–,–,–
O=C(O)COc1ccc(Cl)cc1Cl,inactive,inactive,–,inactive,inactive,inactive,inactive,inactive,inactive,inactive,–,–,–,–,–,38.5 µM (active),–,–,–,–
O=C(O)C(F)(F)C(F)(F)C(F)(F)C(F)(F)C(F)(F)C(F)(F)C(F)(F)F,inactive,inactive,–,inactive,inactive,inactive,inactive,inactive,inactive,inactive,–,–,–,–,–,26.9 µM (active) and 21.7 µM (active),–,–,–,–
Cc1[nH]c(=O)n(C(C)(C)C)c(=O)c1Cl,inactive,inactive,inactive,inactive,–,inactive,inactive,inactive,inactive,inactive,–,–,–,–,–,–,50 µM (active),–,–,–
N#CN,inactive,inactive,inactive,inactive,inactive,inactive,inactive,inactive,inactive,inactive,–,–,–,–,–,–,–,–,–,–
CCc1ccc(C(=O)NN(C(=O)c2cc(C)cc(C)c2)C(C)(C)C)cc1,inactive,inactive,inactive,inactive,inactive,inactive,inactive,inactive,inactive,inactive,–,–,–,–,–,–,–,–,–,–
O=C(Nc1ccccc1)Nc1cnns1,inactive,–,–,inactive,inactive,inactive,inactive,–,–,inactive,–,70 µM (active),–,74.2 µM (active),50 µM (active),62.4 µM (active),–,–,–,–
CNC(=O)/C=C(\C)OP(=O)(OC)OC,inactive,inactive,–,inactive,inactive,inactive,inactive,inactive,inactive,inactive,–,–,–,–,–,37.1 µM (active),–,–,–,–
